Measurements taken from the supplement of paper PMC7530171.
Counter-ions that a name gives are not always drawn. ± gives the standard deviation.

What follows are molecules tested on THP-1 (assay: THP-1 cell loss relative to DMSO control; higher = more host cell loss (toxicity); extreme values may be limits of the assay). Details: 10 µM; 4 days; infection: M. tuberculosis H37Rv.
Description: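 OICR kinase inhibitor library screened in duplicate at 10 uM against M. tuberculosis-infected THP-1 macrophages, 4 days at 37 C. THP-1 cell loss (cytotoxicity or loss of adherence) was quantified from Hoechst-stained nuclei counts by high-content imaging and normalised to the 1% DMSO control; 100 = complete loss of host cells.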
Work on `COc1cccc2cc(-c3nc([C@H]4CC[C@H](C(=O)O)CC4)n4ncnc(N)c34)[nH]c12` [OSI-027 hydrochloride] yielded a THP-1 cell loss of 51.2 ± 4.5%. With `COc1nccc(-c2c(-c3ccc(F)cc3)ncn2C2CCNCC2)n1` the THP-1 cell loss was 4.97 ± 0.45%. With `COc1cc2nccc(Oc3ccc(NC(=O)C4(C(=O)Nc5ccc(F)cc5)CC4)cc3)c2cc1OC` the THP-1 cell loss was 83.9 ± 4.8%. `COc1ccc(S(=O)(=O)N(C(C)=O)c2ccccc2/C=C/c2cc[n+]([O-])cc2)cc1` showed a THP-1 cell loss of 51.3 ± 4.4%. In the case of `Nc1ncnc2c1c(-c1cccc(OCc3ccccc3)c1)cn2C1CC(CN2CCC2)C1` (stereo not given), the THP-1 cell loss is reported as 18.9 ± 6%. `Cc1nc2sccn2c(=O)c1CCN1CCC(=C(c2ccccc2)c2ccc(F)cc2)CC1` was tested, and the THP-1 cell loss was 0%. For `COc1cc2ncnc(-n3nc(-c4ccccn4)nc3N)c2cc1OC`, the THP-1 cell loss was 67 ± 15%. Work on `COc1cc2c(N3CCN(C(=O)Nc4ccc(OC(C)C)cc4)CC3)ncnc2cc1OCCCN1CCCCC1` yielded a THP-1 cell loss of 4.46 ± 6.3%. For `COc1cc2ncnc(Nc3ccc(Cl)cc3F)c2cc1OC`, the THP-1 cell loss was 0.676 ± 0.63%. With `Cc1c[nH]c(/C=C2\C(=O)Nc3ccccc32)c1CCC(=O)O` the THP-1 cell loss was 10.8 ± 15%. Molecule `CN(C)CC(C)(C)CNc1nn2c(-c3ccccc3)nnc2cc1C1CCC1` has a THP-1 cell loss of 18.4 ± 1.3%. `COc1cc2ncc(-c3ccccc3)nc2cc1OC` [Tyrphostin AG-1296] was tested, and the THP-1 cell loss was 0%. Molecule `Cn1c(=O)c(Oc2ccc(F)cc2F)cc2cnc(NC3CCOCC3)nc21` has a THP-1 cell loss of 17.2 ± 6.1%. `Cc1ccc(NC(=O)c2ccc(CN3CCN(C)CC3)cc2)cc1Nc1nc(-c2cccnc2)cs1` [Masitinib mesylate] gave a THP-1 cell loss of 62.9 ± 7.5%. Molecule `COc1ccc(-c2ccc3c(N4CCOCC4)nc(N4C[C@@H](C)O[C@@H](C)C4)nc3n2)cc1CO` has a THP-1 cell loss of 53.5 ± 18%. With `O=C(Nc1cc(C(F)(F)F)cc(C(F)(F)F)c1)c1cc(Cl)ccc1O` the THP-1 cell loss was 53 ± 46%. `O=S(=O)(NCCNC/C=C/c1ccc(Br)cc1)c1cccc2cnccc12` [H 89 dihydrochloride] was tested, and the THP-1 cell loss was 10 ± 2.1%. For `CCN(CC)CCCCNc1ncc2cc(-c3cc(OC)cc(OC)c3)c(NC(=O)NC(C)(C)C)nc2n1`, the THP-1 cell loss was 8.25 ± 12%. In the case of `COc1cc(CCc2cc(NC(=O)c3ccc(N4CC(C)NC(C)C4)cc3)n[nH]2)cc(OC)c1` (stereo not given), the THP-1 cell loss is reported as 45.7 ± 11%. In the case of `C[C@@]1(C(=O)Nc2ccc(F)nc2)CCCN1c1nc(Nc2cc(C3CC3)n[nH]2)c2cccn2n1`, the THP-1 cell loss is reported as 43.7 ± 27%. `CC(C)N(CCC(=O)c1ccc2ccccc2c1)Cc1ccccc1` was tested, and the THP-1 cell loss was 3.99 ± 5.6%. In the case of `Oc1cccc(-c2nc(N3CCOCC3)c3oc4ncccc4c3n2)c1`, the THP-1 cell loss is reported as 24.3 ± 3.9%. Molecule `Cc1cc(Nc2cc(C)c(C#N)c(NC(C)CCCC(C)(C)O)n2)n[nH]1` (stereo not given) [TC-A 2317 hydrochloride] has a THP-1 cell loss of 19.1 ± 1%. For `O=c1c(O)c(-c2ccc(O)c(O)c2)oc2cc(O)cc(O)c12` [Quercetin], the THP-1 cell loss was 12.8 ± 2.6%. Work on `FC(F)c1nc2ccccc2n1-c1nc(N2CCOCC2)nc(N2CCOCC2)n1` yielded a THP-1 cell loss of 35.9 ± 1.9%. `O=C1c2ccc(O)c(O)c2C(=O)c2c(O)ccc(O)c21` [Quinalizarin] gave a THP-1 cell loss of 4.66 ± 6.6%. With `S=C(NCc1ccc2c(c1)OCO2)N1CCN(c2ncnc3c2oc2ccccc23)CC1` the THP-1 cell loss was 20.7 ± 25%. With `C/C(=N\N=C(N)N)c1ccc(NC(=O)Nc2ccc(/C(C)=N/N=C(N)N)cc2)cc1` the THP-1 cell loss was 3.54 ± 5%. With `CS(=O)(=O)CCNCc1nc(-c2ccc3ncnc(Nc4ccc(OCc5cccc(F)c5)c(Cl)c4)c3c2)cs1` the THP-1 cell loss was 37.5 ± 15%. `COc1cc2ncnc(Nc3ccc(O)c(Br)c3)c2cc1OC` was tested, and the THP-1 cell loss was 15.2 ± 1.4%. `CC(C)CCN1c2nc(Nc3cc(F)c(O)c(F)c3)ncc2N(C)C(=O)C1C` (stereo not given) showed a THP-1 cell loss of 56.5 ± 6.2%. `O=c1cc(-c2cccc3c2Sc2ccccc2S3)oc(N2CCOCC2)c1` was tested, and the THP-1 cell loss was 26.6 ± 14%. Work on `COc1ccc2c3n(c(=NC(=O)c4cccnc4)nc2c1OC)CCN3` yielded a THP-1 cell loss of 32.5 ± 0.91%. In the case of `COc1ccc(-c2ccc3c(N4CCOC[C@@H]4C)nc(N4CCOC[C@@H]4C)nc3n2)cc1CO`, the THP-1 cell loss is reported as 40.8 ± 2.5%. `FC(F)(F)c1ccc(/C=C/c2nc(COc3ccc(CCCCn4ccnn4)cc3)co2)cc1` [Mubritinib] was tested, and the THP-1 cell loss was 51 ± 24%.

These molecules were tested on THP-1 macrophages infected with Mycobacterium tuberculosis H37Rv (assay: intracellular M.tb growth inhibition relative to DMSO (0) and 4 uM bedaquiline (100); higher = stronger inhibition of intracellular bacterial growth). Details: 10 µM; 4 days.
Description: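 OICR kinase inhibitor library screened in duplicate at 10 uM against THP-1 macrophages (PMA-differentiated) infected with M. tuberculosis H37Rv-pTEC27 (tdTomato RFP), 4 days at 37 C. Rows with complete host cell loss (placeholder inhibition 0, cell loss 100) were removed.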
In the case of `COc1cccc2cc(-c3nc([C@H]4CC[C@H](C(=O)O)CC4)n4ncnc(N)c34)[nH]c12` [OSI-027 hydrochloride], the “intracellular M.tb growth inhibition” value is reported as -318 ± 370%. In the case of `COc1nccc(-c2c(-c3ccc(F)cc3)ncn2C2CCNCC2)n1`, the “intracellular M.tb growth inhibition” value is reported as -58.3 ± 93%. `COc1cc2nccc(Oc3ccc(NC(=O)C4(C(=O)Nc5ccc(F)cc5)CC4)cc3)c2cc1OC` was tested, and the “intracellular M.tb growth inhibition” value was 94.8 ± 23%. `COc1ccc(S(=O)(=O)N(C(C)=O)c2ccccc2/C=C/c2cc[n+]([O-])cc2)cc1` was tested, and the “intracellular M.tb growth inhibition” value was -316 ± 310%. For `Nc1ncnc2c1c(-c1cccc(OCc3ccccc3)c1)cn2C1CC(CN2CCC2)C1` (stereo not given), the “intracellular M.tb growth inhibition” value was -22.8 ± 12%. `Cc1nc2sccn2c(=O)c1CCN1CCC(=C(c2ccccc2)c2ccc(F)cc2)CC1` was tested, and the “intracellular M.tb growth inhibition” value was 58.1 ± 4.4%. With `COc1cc2ncnc(-n3nc(-c4ccccn4)nc3N)c2cc1OC` the “intracellular M.tb growth inhibition” value was -77 ± 180%. With `COc1cc2c(N3CCN(C(=O)Nc4ccc(OC(C)C)cc4)CC3)ncnc2cc1OCCCN1CCCCC1` the “intracellular M.tb growth inhibition” value was 53 ± 8%. For `COc1cc2ncnc(Nc3ccc(Cl)cc3F)c2cc1OC`, the “intracellular M.tb growth inhibition” value was 48.4 ± 20%. For `Cc1c[nH]c(/C=C2\C(=O)Nc3ccccc32)c1CCC(=O)O`, the “intracellular M.tb growth inhibition” value was 27.3 ± 23%. With `CN(C)CC(C)(C)CNc1nn2c(-c3ccccc3)nnc2cc1C1CCC1` the “intracellular M.tb growth inhibition” value was -56.3 ± 120%. `COc1cc2ncc(-c3ccccc3)nc2cc1OC` [Tyrphostin AG-1296] was tested, and the “intracellular M.tb growth inhibition” value was 1.21 ± 2%. With `Cn1c(=O)c(Oc2ccc(F)cc2F)cc2cnc(NC3CCOCC3)nc21` the “intracellular M.tb growth inhibition” value was -140 ± 130%. With `Cc1ccc(NC(=O)c2ccc(CN3CCN(C)CC3)cc2)cc1Nc1nc(-c2cccnc2)cs1` [Masitinib mesylate] the “intracellular M.tb growth inhibition” value was 95.5 ± 1.8%. In the case of `COc1ccc(-c2ccc3c(N4CCOCC4)nc(N4C[C@@H](C)O[C@@H](C)C4)nc3n2)cc1CO`, the “intracellular M.tb growth inhibition” value is reported as -282 ± 370%. In the case of `O=C(Nc1cc(C(F)(F)F)cc(C(F)(F)F)c1)c1cc(Cl)ccc1O`, the “intracellular M.tb growth inhibition” value is reported as 64.7 ± 16%. In the case of `O=S(=O)(NCCNC/C=C/c1ccc(Br)cc1)c1cccc2cnccc12` [H 89 dihydrochloride], the “intracellular M.tb growth inhibition” value is reported as 70.3 ± 6.1%. `CCN(CC)CCCCNc1ncc2cc(-c3cc(OC)cc(OC)c3)c(NC(=O)NC(C)(C)C)nc2n1` was tested, and the “intracellular M.tb growth inhibition” value was 34.4 ± 29%. With `COc1cc(CCc2cc(NC(=O)c3ccc(N4CC(C)NC(C)C4)cc3)n[nH]2)cc(OC)c1` (stereo not given) the “intracellular M.tb growth inhibition” value was -216 ± 180%. In the case of `C[C@@]1(C(=O)Nc2ccc(F)nc2)CCCN1c1nc(Nc2cc(C3CC3)n[nH]2)c2cccn2n1`, the “intracellular M.tb growth inhibition” value is reported as -265 ± 70%. For `CC(C)N(CCC(=O)c1ccc2ccccc2c1)Cc1ccccc1`, the “intracellular M.tb growth inhibition” value was 22.8 ± 6.8%. `Oc1cccc(-c2nc(N3CCOCC3)c3oc4ncccc4c3n2)c1` was tested, and the “intracellular M.tb growth inhibition” value was -62.7 ± 17%. `Cc1cc(Nc2cc(C)c(C#N)c(NC(C)CCCC(C)(C)O)n2)n[nH]1` (stereo not given) [TC-A 2317 hydrochloride] was tested, and the “intracellular M.tb growth inhibition” value was -257 ± 200%. In the case of `O=c1c(O)c(-c2ccc(O)c(O)c2)oc2cc(O)cc(O)c12` [Quercetin], the “intracellular M.tb growth inhibition” value is reported as -5.54 ± 46%. In the case of `FC(F)c1nc2ccccc2n1-c1nc(N2CCOCC2)nc(N2CCOCC2)n1`, the “intracellular M.tb growth inhibition” value is reported as -26.3 ± 5.5%. For `O=C1c2ccc(O)c(O)c2C(=O)c2c(O)ccc(O)c21` [Quinalizarin], the “intracellular M.tb growth inhibition” value was -115 ± 210%. `S=C(NCc1ccc2c(c1)OCO2)N1CCN(c2ncnc3c2oc2ccccc23)CC1` was tested, and the “intracellular M.tb growth inhibition” value was -35.5 ± 71%. `C/C(=N\N=C(N)N)c1ccc(NC(=O)Nc2ccc(/C(C)=N/N=C(N)N)cc2)cc1` was tested, and the “intracellular M.tb growth inhibition” value was 63.3 ± 10%. For `CS(=O)(=O)CCNCc1nc(-c2ccc3ncnc(Nc4ccc(OCc5cccc(F)c5)c(Cl)c4)c3c2)cs1`, the “intracellular M.tb growth inhibition” value was 37.8 ± 12%. For `COc1cc2ncnc(Nc3ccc(O)c(Br)c3)c2cc1OC`, the “intracellular M.tb growth inhibition” value was 13.5 ± 42%. For `CC(C)CCN1c2nc(Nc3cc(F)c(O)c(F)c3)ncc2N(C)C(=O)C1C` (stereo not given), the “intracellular M.tb growth inhibition” value was -228 ± 190%. With `O=c1cc(-c2cccc3c2Sc2ccccc2S3)oc(N2CCOCC2)c1` the “intracellular M.tb growth inhibition” value was 3.07 ± 24%. With `COc1ccc2c3n(c(=NC(=O)c4cccnc4)nc2c1OC)CCN3` the “intracellular M.tb growth inhibition” value was -0.0325 ± 8.7%. For `COc1ccc(-c2ccc3c(N4CCOC[C@@H]4C)nc(N4CCOC[C@@H]4C)nc3n2)cc1CO`, the “intracellular M.tb growth inhibition” value was -202 ± 240%. With `FC(F)(F)c1ccc(/C=C/c2nc(COc3ccc(CCCCn4ccnn4)cc3)co2)cc1` [Mubritinib] the “intracellular M.tb growth inhibition” value was -50.5 ± 170%.
